According to PubChem BioAssay AID1159580 (chemical genetic matrix, 2015):
Hit rate of the full screen: of about 5,500 compounds, about 2,000 (36%) were called active. Roughly 18% stayed inconclusive and do not appear here. No stated cut-off is given here; in the data, active means normalized growth mostly below about 0.91 (no sharp cut-off); inconclusive means no clear call, values can overlap the other calls; inactive means mostly above about 0.92. Some of the results follow.

Assay: chemical genetic growth profiling, strain panel (AID 1159580);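 further: tested at 20 µM; growth read once vehicle control cultures reached saturation at 30 °C; 1 = growth at the plate median or of vehicle wells; lower values mean less growth of the strain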
Details: growth OD

Measured: normalized growth

CC1(C)OC(=O)NC1=O
inactive: S. cerevisiae deletion strains, locus YJR075W, strain HOC1, active compounds read low 0.981 | S. cerevisiae deletion strains, locus YKL009W, strain mrt4, active compounds read low 0.966 | S. cerevisiae deletion strains, locus YKL068W, active compounds read low 0.988 | S. cerevisiae deletion strains, locus YKL085W, strain MDH1 (second series), active compounds read low 1.06 | S. cerevisiae deletion strains, locus YKL085W, strain MDH1, active compounds read low 1.06 | S. cerevisiae deletion strains, locus YKL160W, strain elf1, active compounds read low 1.01 | S. cerevisiae deletion strains, locus YKR001C, strain vps1, active compounds read low 1.01 | S. cerevisiae deletion strains, locus YKR026C, strain gcn3, active compounds read low 0.994 | S. cerevisiae deletion strains, locus YKR091W, strain srl3, active compounds read low 1.01 | S. cerevisiae deletion strains, locus YLL001W, strain dnm1, active compounds read low 1.02 | S. cerevisiae deletion strains, locus YLL026W, active compounds read low 1.01 | S. cerevisiae deletion strains, locus YLL041C, strain sdh2, active compounds read low 1.01 | S. cerevisiae deletion strains, locus YLR027C, strain aat2, active compounds read low 1.01 | S. cerevisiae deletion strains, locus YLR039C, strain RIC1, active compounds read low 1.02 | S. cerevisiae deletion strains, locus YLR058C, strain SHM2, active compounds read low 0.983 | S. cerevisiae deletion strains, locus YLR102C, strain apc9, active compounds read low 0.981 | S. cerevisiae deletion strains, locus YLR113W, strain HOG1, active compounds read low 1.02 | S. cerevisiae deletion strains, locus YLR221C, strain rsa3, active compounds read low 0.991 | S. cerevisiae deletion strains, locus YLR258W, strain gsy2, active compounds read low 1 | S. cerevisiae deletion strains, locus YLR262C, strain YPT6 (second series), active compounds read low 1.03 | S. cerevisiae deletion strains, locus YLR262C, strain YPT6, active compounds read low 0.97 | S. cerevisiae deletion strains, locus YLR268W, strain sec22, active compounds read low 0.989 | S. cerevisiae deletion strains, locus YLR320W, strain mms22, active compounds read low 0.975 | S. cerevisiae deletion strains, locus YLR330W, strain CHS5, active compounds read low 0.996 | S. cerevisiae deletion strains, locus YLR342W, strain FKS1 (second series), active compounds read low 1.04 | S. cerevisiae deletion strains, locus YLR342W, strain FKS1, active compounds read low 1.02 | S. cerevisiae deletion strains, locus YLR357W, strain rsc2, active compounds read low 1.03 | S. cerevisiae deletion strains, locus YLR370C, strain arc18, active compounds read low 1.02 | S. cerevisiae deletion strains, locus YLR371W, strain rom2, active compounds read low 0.98 | S. cerevisiae deletion strains, locus YLR384C, strain iki3, active compounds read low 1.01 | S. cerevisiae deletion strains, locus YLR418C, strain cdc73, active compounds read low 0.958 | S. cerevisiae deletion strains, locus YML016C, strain PPZ1, active compounds read low 0.997 | S. cerevisiae deletion strains, locus YML032C, strain rad52, active compounds read low 0.98 | S. cerevisiae deletion strains, locus YML120C, strain ndi1, active compounds read low 1.02 | S. cerevisiae deletion strains, locus YML124C, strain tub3, active compounds read low 0.983 | S. cerevisiae deletion strains, locus YMR058W, strain fet3, active compounds read low 1.03 | S. cerevisiae deletion strains, locus YMR078C, strain ctf18, active compounds read low 0.971 | S. cerevisiae deletion strains, locus YMR125W, strain sto1, active compounds read low 1.05 | S. cerevisiae deletion strains, locus YMR129W, active compounds read low 1.01 | S. cerevisiae deletion strains, locus YMR205C, strain PFK2, active compounds read low 1.02 | S. cerevisiae deletion strains, locus YMR223W, strain ubp8, active compounds read low 0.964 | S. cerevisiae deletion strains, locus YMR231W, strain pep5, active compounds read low 1.01 | S. cerevisiae deletion strains, locus YMR263W, strain SAP30, active compounds read low 0.981 | S. cerevisiae deletion strains, locus YMR307W, strain GAS1, active compounds read low 1.05 | S. cerevisiae deletion strains, locus YNL067W, strain RPL9B, active compounds read low 0.972 | S. cerevisiae deletion strains, locus YNL071W, strain lat1, active compounds read low 1 | S. cerevisiae deletion strains, locus YNL153C, strain GIM3, active compounds read low 0.989 | S. cerevisiae deletion strains, locus YNL183C, strain NPR1, active compounds read low 0.975 | S. cerevisiae deletion strains, locus YNL209W, strain ssb2, active compounds read low 0.996 | S. cerevisiae deletion strains, locus YNL233W, strain BNI4, active compounds read low 0.983 | S. cerevisiae deletion strains, locus YNL248C, strain rpa49, active compounds read low 1.07 | S. cerevisiae deletion strains, locus YNL250W, strain rad50, active compounds read low 0.967 | S. cerevisiae deletion strains, locus YNL271C, strain bni1, active compounds read low 0.966 | S. cerevisiae deletion strains, locus YNL298W, strain CLA4, active compounds read low 0.971 | S. cerevisiae deletion strains, locus YNL307C, strain MCK1, active compounds read low 0.983 | S. cerevisiae deletion strains, locus YNL322C, strain KRE1 (second series), active compounds read low 1.01 | S. cerevisiae deletion strains, locus YNL322C, strain KRE1, active compounds read low 1.01 | S. cerevisiae deletion strains, locus YNR049C, strain mso1, active compounds read low 1.01 | S. cerevisiae deletion strains, locus YNR052C, strain pop2, active compounds read low 0.971 | S. cerevisiae deletion strains, locus YOL006C, strain TOP1, active compounds read low 0.926 | S. cerevisiae deletion strains, locus YOL012C, strain htz1 0.866 | S. cerevisiae deletion strains, locus YOL147C, strain pex11, active compounds read low 0.973 | S. cerevisiae deletion strains, locus YOR001W, strain rrp6, active compounds read low 1.02 | S. cerevisiae deletion strains, locus YOR061W, strain CKA2, active compounds read low 0.994 | S. cerevisiae deletion strains, locus YOR069W, strain VPS5, active compounds read low 0.991 | S. cerevisiae deletion strains, locus YOR070C, strain gyp1, active compounds read low 0.999 | S. cerevisiae deletion strains, locus YOR080W, strain dia2, active compounds read low 1.02 | S. cerevisiae deletion strains, locus YOR083W, strain WHI5, active compounds read low 0.987 | S. cerevisiae deletion strains, locus YOR106W, strain vam3, active compounds read low 1.03 | S. cerevisiae deletion strains, locus YOR136W, strain idh2, active compounds read low 0.974 | S. cerevisiae deletion strains, locus YOR144C, strain elg1, active compounds read low 0.976 | S. cerevisiae deletion strains, locus YOR184W, strain ser1, active compounds read low 0.966 | S. cerevisiae deletion strains, locus YOR231W, strain MKK1, active compounds read low 1.04 | S. cerevisiae deletion strains, locus YOR265W, strain rbl2, active compounds read low 1.01 | S. cerevisiae deletion strains, locus YOR270C, strain vph1, active compounds read low 1.07 | S. cerevisiae deletion strains, locus YOR290C, strain snf2, active compounds read low 1.02 | S. cerevisiae deletion strains, locus YOR316C, strain cot1, active compounds read low 0.98 | S. cerevisiae deletion strains, locus YPL051W, strain arl3, active compounds read low 1.01 | S. cerevisiae deletion strains, locus YPL078C, strain atp4, active compounds read low 1.01 | S. cerevisiae deletion strains, locus YPL106C, strain sse1, active compounds read low 0.997 | S. cerevisiae deletion strains, locus YPL240C, strain hsp82, active compounds read low 0.996 | S. cerevisiae deletion strains, locus YPL256C, strain CLN2, active compounds read low 1.08 | S. cerevisiae deletion strains, locus YPR119W, strain clb2, active compounds read low 0.977 | S. cerevisiae deletion strains, locus YPR141C, strain kar3, active compounds read low 0.958 | S. cerevisiae deletion strains, locus YPR163C, strain tif3, active compounds read low 0.982 | S. cerevisiae deletion strains, locus YPR167C, strain met16, active compounds read low 0.972 | S. cerevisiae deletion strains, strain wtn01, active compounds read low 0.982 | S. cerevisiae strains, strain wild type, active compounds read low 0.998
